The panel holds about 79,000 compounds, 15% with a hit somewhere; the sample as a whole holds those more often. Active and inactive are the calls of the source. No stated cut-off is given here; in the data, active means growth inhibition above about 70%; inactive means the rest.
Experiment: NCI Yeast Anticancer Drug Screen. Data for the CLN2oe strain (AID 163);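 further: 0% = growth of vehicle-only control cultures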
Conditions: S. cerevisiae CLN2oe strain, stronger effect = higher value
Protocol: Growth inhibition of yeast strains with defined genetic alterations is measured as a screen for potential anti-cancer activity. Selected strains with alterations in DNA damage repair or cell cycle control were exposed to compounds and growth inhibition was measured relative to vehicle treated controls. The strain used in this assay is CLN2oe

Measured: growth inhibition

CCOc1ccc2nc3ccccc3c(N)c2c1
active: at 100.0 µM 92%
inactive: at 1.2 µM 7% | at 3.7 µM 16% | at 11.0 µM 33% | at 33.0 µM 68%

COc1cc(C2C3=C(COC3=O)Oc3cc4c(cc32)OCO4)cc(OC)c1O (stereo not given)
inactive: at 1.2 µM 0% | at 3.7 µM -3% | at 11.0 µM 5% | at 33.0 µM 17% | at 100.0 µM 21%

C/C(=N\Sc1ccccc1)c1ccccc1O
inactive: at 1.2 µM 2% | at 3.7 µM -1% | at 11.0 µM 2% | at 33.0 µM 1% | at 100.0 µM 39%

COc1cc2c(cc1O)[C@H](C)C(c1ccccc1OC)O2 (stereo not given in full)
active: at 100.0 µM 97%
inactive: at 1.2 µM 14% | at 3.7 µM 9% | at 11.0 µM 5% | at 33.0 µM 18%

O=C1C2=C(c3ccccc31)C(c1ccccc1)N1C(=O)CSC1=N2 (stereo not given)
inactive: at 1.2 µM 14% | at 3.7 µM 4% | at 11.0 µM 9% | at 33.0 µM -3% | at 100.0 µM 54%

CCN(CC)CCNc1ccc2nc(C)n3c4ccc(OC)cc4c(=O)c1c23
inactive: at 1.2 µM 1% | at 3.7 µM 15% | at 11.0 µM 17% | at 33.0 µM 21% | at 100.0 µM 17%

Nc1ccc2c(c1)C(=O)c1c(F)cccc1-2
inactive: at 1.2 µM -1% | at 3.7 µM 4% | at 11.0 µM 8% | at 33.0 µM 14% | at 100.0 µM 32%

CC(C)OC(=O)NNc1cc(Cl)ccc1Cl
inactive: at 1.2 µM -1% | at 3.7 µM 4% | at 11.0 µM 29% | at 33.0 µM 50% | at 100.0 µM 59%

Reference: PubChem BioAssay (NCI)
